# CHT block – human CHT choline transport inhibition; Q9GZV3; CHT-expressing cells, membrane potential dye, choline response; active compounds read low; B-score at 10 µM; actives 0.86% (n = 310,000);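 active means B-score over 3 SD under the library average, and starting fluorescence ratio not unusually high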;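 further: choline stimulus applied at its EC90 after an EC20 pre-addition; B-score computed on integrated fluorescence ratio after choline addition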
# Target sequence (Q9GZV3 whole entry, looked up): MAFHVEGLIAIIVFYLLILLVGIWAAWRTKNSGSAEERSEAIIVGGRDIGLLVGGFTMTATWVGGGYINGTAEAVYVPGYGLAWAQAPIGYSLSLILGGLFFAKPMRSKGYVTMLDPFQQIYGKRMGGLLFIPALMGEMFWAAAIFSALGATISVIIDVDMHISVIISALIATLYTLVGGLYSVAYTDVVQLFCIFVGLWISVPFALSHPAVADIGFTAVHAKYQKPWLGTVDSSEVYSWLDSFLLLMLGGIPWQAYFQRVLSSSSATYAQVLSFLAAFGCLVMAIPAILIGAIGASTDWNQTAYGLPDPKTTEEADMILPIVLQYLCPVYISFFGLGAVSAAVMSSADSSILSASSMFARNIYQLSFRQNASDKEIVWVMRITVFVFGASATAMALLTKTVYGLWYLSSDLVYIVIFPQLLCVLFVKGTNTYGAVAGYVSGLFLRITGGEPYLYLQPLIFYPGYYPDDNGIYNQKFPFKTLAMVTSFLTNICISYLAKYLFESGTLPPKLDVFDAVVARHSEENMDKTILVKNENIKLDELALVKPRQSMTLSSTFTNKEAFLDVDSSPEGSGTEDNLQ
# TAG inh – reduces triacylglycerol accumulation in H9c2 cells; inhibition, % at 12.5 µM; actives 0.66% (n = 230,000); AID 651582; Nile Red lipid (TAG) fluorescence; cells loaded with 200 µM oleic acid;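 active means pattern-corrected inhibition of lipid staining of at least 50% with the nuclear-stain viability signal not falling by more than 50%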
# Kir21 block – Kir2.1 (mouse) channel inhibition; P35561; HEK293-Kir2.1, FluxOR thallium flux fluorescence; active compounds read low; B-score at 10 µM; actives 0.85% (n = 310,000); AID 1672;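 active means fluorescence ratio B-score at or below minus 3 SD of library scores, with starting-brightness B-score within 2 SD, cut at about -4.2 in these data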;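 further: channel flux triggered by added potassium and thallium sulfate stimulus; B-score of peak minus minimum fluorescence over baseline after thallium stimulus; more negative B-score means stronger Kir2.1 block with less thallium influx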
# CHT allo act – allosterically activates the human high affinity choline transporter; CHT-expressing cells, membrane potential dye, choline EC20; active compounds read high; LV-AA mutant CHT in HEK293 cells; B-score at 10 µM; actives 0.49% (n = 310,000); AID 488977;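 active means initial fluorescence not abnormally high and integrated response B-score, plate-corrected, over 3 SD above library mean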
# CHT act confirm – human CHT activation, confirmatory screen | shares compounds with CHT allo act | CHT-expressing cells, membrane potential dye fluorescence (FDSS); % of choline EC20–EC90 response window; HEK293 expressing CHT LV-AA mutant; choline added at its EC20 | activation, % at 10 µM | actives 91% (n = 2,500) | AID 504833;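 active means primary screen active, with duplicate mean activation above negative control mean plus 3 SD, cut at about 11% in these data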
# HEK293 MP dye – counter-screen for CHT activators: effect in parental HEK293 cells; membrane potential dye fluorescence (FDSS); measured after EC20 choline addition; shares compounds with CHT allo act; ratio readout change at 10 µM, hits read low; actives 62% (n = 2,500);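 active means duplicate-averaged ratio beyond 3 SD from buffer wells, up or down, though filed actives are nearly all decreases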
# A number is an active result; . = inactive; / = not tested or not shown. This is a sample that favours compounds with a hit; in the whole collection about 2% have one here.
SMILES,CHT block,TAG inh,Kir21 block,CHT allo act,CHT act confirm,HEK293 MP dye
CN(CCO)S(=O)(=O)c1ccc2c(c1)C(=NNC(N)=O)c1cc(S(=O)(=O)N(C)CCO)ccc1-2,.,.,.,8.21,41.6,-42.8
Cc1cc(C[n+]2ccsc2N)c2ncccc2c1,.,.,.,.,43.2,-52.5
CCOC(=O)c1ccccc1NC(=O)COc1coc(CN2CCc3ccccc32)cc1=O,.,.,.,.,25.9,.
Cn1c(=NC(=O)C2=NNC(=O)CC2)sc2ccccc21,.,.,.,6.86,54.2,-32.3
Cc1cc2nc(C)n(CCCN)c2cc1C,.,/,.,8.4,69,-73
CC1CSc2n(-c3cccc(C(F)(F)F)c3)cc(-c3ccccc3)[n+]21 (configuration not stated),.,.,.,.,50.2,-31.1
COc1ccc(OCCCN2CCc3ccccc3C2)cc1,.,/,.,.,/,/
C[C@H]1CCC(=O)N([C@H](COc2ccccc2)Cc2ccccc2)CC1,.,.,.,6.26,40.2,.
CCCN1C2=NCCN2c2ccccc21,.,.,.,6.35,41.0,-35.7
CC[C@]12c3[nH]c4cc(-c5ccco5)ccc4c3CCN1C(=O)[C@@H](CC(=O)NCCCn1ccnc1)C[C@@H]2C(=O)N1CCN(C(=O)C2CC2)CC1,/,.,/,/,/,/
O=C(NC1CCSc2ccccc21)c1ccc([N+](=O)[O-])cc1 (configuration not stated),.,.,.,.,/,/
O=C(Nc1ccccc1)c1ncoc1-c1ccc(Cl)cc1,.,.,.,.,/,/
CCCC[C@@H]1C[C@H]1[C@@H](NC(=O)c1cccs1)c1ccc(Cl)cc1,.,/,.,.,28.6,.
CCOC(=O)CSc1ccc2nnc(-c3ccncc3)n2n1,.,.,.,.,12.1,-33.1
Cc1ccn2cc(C34CC5CC(CC(C5)C3)C4)nc2c1,.,.,.,8.94,17.5,.
CCOC(=O)N1CCN(c2cc(NCCC(=O)O)c3c4c(onc24)-c2ccccc2C3=O)CC1,.,.,/,.,25.7,-60.1
Cc1nnc(SCCn2c(N3CCN(C)CC3)nc3c2c(=O)n(C)c(=O)n3C)s1,.,/,.,7.66,46.2,-70.2
CC(C)CCn1c(NCCN(C)C)nc2c1c(=O)[nH]c(=O)n2C,.,.,.,.,26,-41
O=C(c1nn(Cc2ccccc2)c(=O)c2ccccc12)N1CCN(c2ccccn2)CC1,.,.,.,7.6,26,.
O=C(CNC1=NCCC1)c1ccc2c(c1)OCCO2,.,/,.,.,36.3,-28.3
Cc1cccc(N2CCN(C(c3ccncc3)c3nnnn3C(C)(C)C)CC2)c1C (configuration not stated),.,.,.,.,29,.
O=C(CNc1ccc(Br)cc1)Nc1ccc(S(=O)(=O)N2CCCCC2)cc1,/,.,/,/,/,/
Cc1ccccc1NC(=O)c1ccc(Cn2cc([N+](=O)[O-])cn2)o1,.,.,.,.,/,/
COc1cc(/C=C2/SC(=S)N(Cc3ccccc3)C2=O)cc(Cl)c1O,.,/,.,.,/,/
CCOc1ccc(-n2c(-c3ccccc3)c[n+]3c2CCC3)cc1,.,.,.,.,42.7,-29.9
SMILES,CHT block,TAG inh,Kir21 block,CHT allo act,CHT act confirm,HEK293 MP dye
Cc1ccc(C)c(S(=O)(=O)N2CCCC2CNC(=O)C(=O)NCCN2CCOCC2)c1 (configuration not stated),.,.,.,.,/,/
O=C(Cn1cnc2ccccc21)Nc1ccc2c(c1)OCCCO2,/,.,/,/,/,/
CCOC(=O)Nc1cccnc1Sc1ccc(Cl)cc1,.,.,.,.,/,/
COc1ccc(C(=O)N/N=C/c2cc3ccccc3[nH]c2=O)cc1,.,.,.,.,29.4,-31.7
COc1cc(NC(=O)CN(C)Cc2cccc(F)c2)c(C)cc1[N+](=O)[O-],.,.,.,.,/,/
CC1=Nc2cccc3cccc(c23)N1C,.,/,.,7.37,58.5,-70.8
C[n+]1ccc(/C=C/c2ccccc2O)c2ccccc21,.,.,.,.,29.9,-38.7
CCN1C(=O)CC(NC2CCN(C(=O)c3ccc(F)cc3)CC2)C1=O (configuration not stated),.,.,.,.,/,/
C/C(=N\NC(=O)Cc1c(F)cccc1Cl)c1cccnc1,.,.,.,.,/,/
COc1ccc(CNC(=O)[C@H](C)NC(=O)C2CCN(C(=O)[C@@H](N)CCSC)CC2)cc1,.,/,.,.,/,/
COc1cc(OC)c(OC)cc1/C=N/NC(=O)c1ccc(=O)n(C)c1,.,/,.,.,43.0,-28.9
N#CC1(NC(=O)Cn2cc(C(F)(F)F)ccc2=O)CCCC1,/,.,/,/,/,/
Nc1c(N(CCC2=CCCCC2)C(=O)CCCOc2ccccc2)c(=O)[nH]c(=O)n1Cc1ccccc1,.,.,.,.,/,/
CCOC(=O)CN1NC2(CCCCCCC2)NC1=S,.,.,.,.,/,/
CN(C)C=NC(=O)c1cc(C(=O)c2ccc(C(C)(C)C)cc2)c[nH]1,.,.,.,.,/,/
COc1ccc(NC(=O)NCCCN2CCC(Cc3ccccc3)CC2)cc1,.,.,.,.,/,/
Cc1ccn2cc(CSc3ccccc3)nc2c1,.,.,.,.,/,/
CC1(Cc2ccc(F)cc2)C(=O)Nc2ccc(S(=O)(=O)NC3CCCCC3)cc21 (configuration not stated),/,.,/,/,/,/
COc1ccc(C(C(=O)NC(C)(C)C)N(Cc2ccco2)C(=O)CCC(=O)Nc2ccccn2)cc1 (configuration not stated),.,/,.,.,/,/
Cc1ccc(S(=O)(=O)N2CCCC2C(=O)N2CCCCCC2)cc1 (configuration not stated),.,/,.,.,/,/
O=C(CS(=O)(=O)c1cn(CC(=O)N2CCOCC2)c2ccccc12)NCc1ccc(F)cc1,.,.,.,.,/,/
Cc1nc2ccc(NC(=O)c3ccc(=O)[nH]c3)cc2s1,.,/,.,.,33.3,-39.3
CCCc1[nH]n(-c2ccc([N+](=O)[O-])cc2)c(=O)c1C=NCCCn1ccnc1,.,.,.,.,37.2,-48.3
CCOC(=O)/C=C/C(=O)Nc1ccc(S(=O)(=O)Nc2c(C)cc(C)cc2C)cc1,.,.,.,.,/,/
O=C(c1cc([N+](=O)[O-])ccc1N1CCOCC1)N1CCN(c2ccccc2)CC1,.,.,.,12,48,.
COc1ccccc1OCC(=O)Nc1ccc2c(c1)n(C)c(=O)n2C,.,.,.,6.63,62.7,-53
Cc1cc(C(=O)N2CCC(C)(C(=O)NS(=O)(=O)C3CC3)C2)n(C(C)(C)C)n1 (configuration not stated),/,.,/,/,/,/

# Screens: PubChem, several laboratories
